We go through 58 molecules from the antibiotic and cytotoxicity screens of Wong et al. (2023).

SMILES strings stand for the structures. The whole screen tested about 39,000 compounds, of which about 1,500 (3.8%) were called active. For the sample, actives were picked, then their nearest neighbours and some compounds at random.

This experiment relates to HSkMC (human skeletal muscle cells). The experiment in a line: cytotoxicity call (relative viability < 0.9). Conditions: 10 µM.
As for `Cc1noc(C)c1NC(=O)Nc1ccc2c(c1)C(=O)N([C@@H](C)CO)C[C@H](C)[C@H](CN(C)C(=O)Nc1ccc(F)cc1)OCCCC[C@H](C)O2`, the cytotoxicity call is “inactive”. The entry for `COCC#Cc1ccc2c(c1)O[C@H](CN(C)C(=O)c1ccccc1)[C@@H](C)CN([C@@H](C)CO)S2(=O)=O` is “inactive”. For `CC[C@@H](C)SSc1ncc[nH]1`, the cytotoxicity call was “active”.

In the case of `COc1ccc(-c2ccc3c(c2)O[C@H](CN(C)CC2CCOCC2)[C@@H](C)CN([C@@H](C)CO)S3(=O)=O)cc1`, the cytotoxicity call is “inactive”. The entry for `COc1ccc(C#Cc2ccc([C@H]3[C@H]4CN(S(=O)(=O)c5cn(C)cn5)CCCCN4[C@H]3CO)cc2)cc1` is “inactive”. For `C[C@@H]1CN([C@H](C)CO)C(=O)Cc2cc(NS(=O)(=O)c3ccc(Cl)cc3)ccc2O[C@H]1CN(C)C(=O)Nc1cccc2ccccc12` the value was “inactive”. The entry for `C[C@@H]1CCCCO[C@@H](CN(C)S(=O)(=O)c2ccccc2)[C@H](C)CN([C@H](C)CO)C(=O)c2cc(NC(=O)NC3CCCCC3)ccc2O1` is “inactive”; for `O=C(CCCCCNC(=O)OCCCOc1ccc(C2=N[C@]3(Cc4ccccc4)C(=O)N(Cc4ccccc4)Cc4ccccc4[C@@H]3O2)cc1)NO` it is “inactive”; for `C[C@H](CO)N1C[C@H](C)[C@H](CN(C)CC2CCOCC2)Oc2cc(C#Cc3ccccc3F)ccc2S1(=O)=O` it is “inactive”. As for `O=C(NCCN1CCOCC1)c1cccs1`, the cytotoxicity call is “inactive”. Consider `CCCN(C)C[C@H]1OCCCC[C@H](C)Oc2ccc(NC(=O)Nc3ccc(C(F)(F)F)cc3)cc2C(=O)N([C@@H](C)CO)C[C@H]1C`, for which the cytotoxicity call is “inactive”. As to `COc1ccc2c3c([nH]c2c1)[C@@H](CO)N(CC1CCCCC1)C[C@]13CN(C1)C(=O)Nc1cccc(c1)F`, the cytotoxicity call was “inactive”. For `C[C@H](CO)N1C[C@H](C)[C@@H](CN(C)Cc2ccc(C(=O)Nc3ccccc3N)cc2)Oc2ccc(NC(=O)CCN3CCOCC3)cc2CC1=O` the value was “inactive”.

With `COc1ccc(CN(C)C[C@H]2OCCCC[C@@H](C)Oc3ccc(NS(=O)(=O)c4ccc(OC)cc4)cc3C(=O)N([C@@H](C)CO)C[C@H]2C)cc1`, the cytotoxicity call was “inactive”.

On to `C[C@@H]1CCCCO[C@H](CN(C)C(=O)Nc2cccc3ccccc23)[C@H](C)CN([C@H](C)CO)C(=O)c2cc(NS(C)(=O)=O)ccc2O1`, for which the cytotoxicity call is “inactive”.

For `CO[C@H](C(=O)N(C)C[C@H]1OCc2ccccc2-c2c(n(C)c3ccccc23)C(=O)N([C@@H](C)CO)C[C@H]1C)c1ccccc1`, the cytotoxicity call was “inactive”. On to `C[C@@H]1CN([C@@H](C)CO)C(=O)Cc2cc(NC(=O)Nc3ccccc3)ccc2O[C@H]1CN(C)Cc1ccc(Cl)c(Cl)c1`, for which the cytotoxicity call is “inactive”. For `COc1ccccc1CN(C)C[C@H]1OCc2ccccc2-c2c(n(C)c3ccccc23)C(=O)N([C@H](C)CO)C[C@@H]1C` the value was “inactive”. For `C[C@@H]1CCCCO[C@@H](CN(C)C(=O)Nc2cccc3ccccc23)[C@H](C)CN([C@H](C)CO)C(=O)c2cc(NS(=O)(=O)c3cn(C)cn3)ccc2O1` the value was “inactive”. The entry for `C[C@@H]1CN([C@@H](C)CO)C(=O)c2cc(NS(=O)(=O)c3ccccc3)ccc2O[C@@H]1CN(C)Cc1ccc(-c2ccccc2)cc1` is “active”. Consider `C[C@@H]1CCCCO[C@@H](CN(C)S(=O)(=O)c2ccc(F)cc2)[C@@H](C)CN([C@H](C)CO)C(=O)c2cc(NC(=O)c3ccccc3)ccc2O1`, for which the cytotoxicity call was “inactive”.

Turning to `C[C@@H]1CN([C@@H](C)CO)C(=O)c2cc(NC(=O)Nc3ccc4c(c3)OCO4)ccc2O[C@@H](C)CCCCO[C@@H]1CN(C)S(=O)(=O)c1cccs1`, the cytotoxicity call is “inactive”. For `COc1ccc(CN(C)C[C@H]2Oc3ccc(NC(=O)Nc4ccc(C(F)(F)F)cc4)cc3C(=O)N([C@H](C)CO)C[C@@H]2C)cc1` the value was “inactive”.

For `C[C@H](CO)N1C[C@H](C)[C@H](CN(C)S(=O)(=O)c2cccs2)Oc2ccc(NS(=O)(=O)c3cn(C)cn3)cc2C1=O`, the cytotoxicity call was “inactive”. The entry for `C[C@@H]1CN([C@H](C)CO)C(=O)c2cc(NC(=O)Nc3ccc4c(c3)OCO4)ccc2O[C@@H]1CN(C)Cc1ccc(C(=O)Nc2ccccc2N)cc1` is “inactive”.

Take `CC(C)NC(=O)Nc1ccc2c(c1)CC(=O)N([C@H](C)CO)C[C@@H](C)[C@@H](CN(C)Cc1ccc(Oc3ccccc3)cc1)O2`: the cytotoxicity call was “active”. The entry for `CC(C)C[C@@H]1C(=O)O[C@H](C)C(=O)N(C)[C@@H](CC(C)C)C(=O)O[C@H](Cc2ccc(N3CCOCC3)cc2)C(=O)N(C)[C@@H](CC(C)C)C(=O)O[C@H](C)C(=O)N(C)[C@@H](CC(C)C)C(=O)O[C@H](Cc2ccc(N3CCOCC3)cc2)C(=O)N1C` is “active”; for `Oc1c(Cl)cc(Cl)cc1Sc1cc(Cl)cc(Cl)c1O` it is “active”.

With `Nc1ccc(S(N)(=O)=O)cn1`, the cytotoxicity call was “inactive”. The entry for `CC(C)N1C[C@H](C)[C@@H](CN(C)Cc2ccc(Cl)c(Cl)c2)Oc2c(C(=O)Nc3ccncc3)cccc2C1=O` is “inactive”. Consider `C[C@H]1CCCCO[C@H](CN(C)Cc2ccc(Cl)c(Cl)c2)[C@@H](C)CN([C@@H](C)CO)C(=O)c2cc(NS(=O)(=O)c3ccc(F)cc3)ccc2O1`, for which the cytotoxicity call was “active”. The entry for `C[C@H](CO)N1C[C@H](C)[C@H](CN(C)S(=O)(=O)c2cccs2)OCCCC[C@H](C)Oc2ccc(NC(=O)Nc3cccc4ccccc34)cc2C1=O` is “active”; for `C=CCC[C@@H](Cc1ccc(F)cc1)C(=O)OC[C@H]1CCCN1C(=O)[C@H](CC=C)CC(=O)N(CCO)Cc1ccccc1` it is “inactive”; for `C[C@@H]1CN([C@H](C)CO)C(=O)c2cccc(NC(=O)C3CCOCC3)c2O[C@@H]1CN(C)Cc1ccc2c(c1)OCO2` it is “inactive”. For `C[C@@H]1CN([C@H](C)CO)C(=O)Cc2cc(NC(=O)Nc3ccc4c(c3)OCO4)ccc2O[C@@H]1CN(C)S(C)(=O)=O` the value was “inactive”. For `C[C@@H]1CN([C@H](C)CO)S(=O)(=O)c2ccc(-c3ccc(C(=O)N(C)C)cc3)cc2O[C@@H]1CN(C)C(=O)C1CC1` the value was “inactive”; for `COc1ccc(CN(C)C[C@@H]2OCCCC[C@@H](C)Oc3ccc(NS(=O)(=O)c4ccc(F)cc4)cc3C(=O)N([C@H](C)CO)C[C@@H]2C)cc1`, “inactive”; for `COC(=O)[C@@]12CC[C@@H](C)[C@@H](C)[C@@H]1C1=CC[C@H]3[C@@]4(C)CC[C@@H](OC(C)=O)C(C)(C)[C@@H]4CC[C@@]3(C)[C@@]1(C)CC2`, “inactive”. For `C[C@@H]1CN([C@@H](C)CO)C(=O)c2cc(NC(=O)Nc3ccc4c(c3)OCO4)ccc2O[C@@H](C)CCCCO[C@H]1CN(C)Cc1ccc(C(F)(F)F)cc1`, the cytotoxicity call is “inactive”. For the molecule `C[C@@H]1CN([C@@H](C)CO)S(=O)(=O)c2ccc(Br)cc2O[C@H]1CN(C)S(=O)(=O)c1ccccc1`, the cytotoxicity call is “inactive”. The entry for `C[C@H](CO)N1C[C@H](C)[C@@H](CN(C)S(=O)(=O)c2cn(C)cn2)Oc2c(NC(=O)c3ccc(-c4nccs4)cc3)cccc2C1=O` is “inactive”; for `CC(C)NC(=O)Nc1cccc2c1O[C@@H](CN(C)C(=O)Nc1ccc3c(c1)OCO3)[C@H](C)CN([C@H](C)CO)C2=O` it is “inactive”. On to `Cc1ccc(S(=O)(=O)N(C)C[C@H]2Oc3c(NS(=O)(=O)c4c(C)noc4C)cccc3C(=O)N([C@@H](C)CO)C[C@H]2C)cc1`, for which the cytotoxicity call was “inactive”. The entry for `COc1ccc(NC(=O)N(C)C[C@H]2Oc3c(NC(=O)Nc4ccc(C(F)(F)F)cc4)cccc3C(=O)N([C@@H](C)CO)C[C@@H]2C)cc1` is “active”; for `C[C@@H]1CCCCO[C@H](CN(C)C(=O)c2ccncc2)[C@H](C)CN([C@@H](C)CO)C(=O)c2cc(NC(=O)C3CCCCC3)ccc2O1` it is “inactive”. For `Cc1noc(C)c1S(=O)(=O)Nc1ccc2c(c1)CC(=O)N([C@@H](C)CO)C[C@@H](C)[C@@H](CN(C)S(=O)(=O)c1ccccc1)O2` the value was “inactive”. For `C[C@H](CO)N1C[C@H](C)[C@H](CN(C)S(C)(=O)=O)Oc2ccc(NC(=O)C3CCCCC3)cc2CC1=O` the value was “inactive”. On to `CNS(=O)(=O)c1ccc(C)cc1`, for which the cytotoxicity call was “inactive”. Consider `N[C@@H](C(=O)N[C@@H]1C(=O)N2C(C(=O)O)=C(Cl)CS[C@H]12)c1ccccc1`, for which the cytotoxicity call was “inactive”. The entry for `CC(C)NC(=O)Nc1ccc2c(c1)C(=O)N([C@H](C)CO)C[C@H](C)[C@@H](CN(C)S(=O)(=O)c1ccccc1)O2` is “inactive”; for `COc1cc2c(NC3CCN(C)CC3)nc(N3CCCN(C)CC3)nc2cc1OCCOCCN(C)C` it is “inactive”; for `Cc1ccc(S(=O)(=O)Oc2ccc(/N=N/c3ccc(-c4ccc(/N=N/c5c(O)ccc6cc(S(=O)(=O)O)cc(S(=O)(=O)O)c56)c(C)c4)cc3C)cc2)cc1` it is “inactive”.

For `Cc1ccc(-c2ccc3c(c2)O[C@@H](CN(C)C(=O)NC(C)C)[C@H](C)CN([C@H](C)CO)S3(=O)=O)cc1`, the cytotoxicity call is “inactive”.

On to `Cc1ccc(S(=O)(=O)N2C[C@H](O)COC[C@@H]3O[C@H](CC(=O)NCCN4CCCCC4)CC[C@H]32)cc1`, for which the cytotoxicity call is “inactive”. For `Cc1noc(C)c1S(=O)(=O)N(C)C[C@H]1Oc2ccc(NC(=O)Cc3ccccc3)cc2CC(=O)N([C@H](C)CO)C[C@H]1C` the value was “inactive”; for `COc1ccc(NC(=O)Nc2ccc3c(c2)C(=O)N([C@H](C)CO)C[C@H](C)[C@@H](CN(C)Cc2ccc(C(F)(F)F)cc2)OCCCC[C@@H](C)O3)cc1`, “inactive”; for `Cc1noc(C)c1S(=O)(=O)N(C)C[C@@H]1OCCCC[C@@H](C)Oc2ccc(NC(=O)Nc3ccc(F)cc3)cc2C(=O)N([C@@H](C)CO)C[C@H]1C`, “inactive”. For `C[C@H]1CCCCO[C@@H](CN(C)CC2CCCCC2)[C@@H](C)CN([C@@H](C)CO)C(=O)c2cc(NC(=O)Nc3cccc4ccccc34)ccc2O1` the value was “inactive”.
